The subject of one experiment is Klebsiella pneumoniae. Conditions: Concentration 32 ug.mL-1;; ASSAY_TEST Inhibition of Bacterial Growth; detection method Absorption (OD600); MEDIA CAMHB; plate type 384well; NBS; CORNING #3640; time 18 hr.
A further experiment concerns Candida albicans. Conditions: Concentration 32 ug.mL-1; ASSAY_TEST Inhibition of Fungal Growth; detection method Absorption (OD530).
Another experiment relates to Cryptococcus neoformans. Conditions: Concentration 32 ug.mL-1; ASSAY_TEST Inhibition of Fungal Growth; detection method Resazurin; Absorption (OD600-OD570); plate type 384well; NBS; CORNING #3640. (The colour change of resazurin is a common sign of viable cells or microbes.)

Results with a measured potency or affinity are listed apart.

One may read the Inhibition as the drop in the measured response relative to a control, in per cent. For `COc1cccc(-n2ccn3c(SCC(=O)Nc4ccc(Br)cc4)nnc3c2=O)c1`, the results for the Inhibition in the experiment on Klebsiella pneumoniae, in the experiment on Candida albicans and in the experiment on Cryptococcus neoformans were -3.95%, 5.78% and -9.82%, respectively.
In the case of `O=C(Cn1nc2c(SCc3ccc(Cl)cc3)nccn2c1=O)N1CCN(c2ccccc2)CC1`, the Inhibition with Klebsiella pneumoniae was 2.24%; with Candida albicans, 4.87%; in the experiment on Cryptococcus neoformans, -2.91%.
Regarding `COc1cc(NC(=O)Cn2nc3n(CCc4ccccc4)c(=O)c4ccccc4n3c2=O)cc(OC)c1`, the Inhibition is reported as 10.27% with Klebsiella pneumoniae, 12% in the experiment with Candida albicans and -22.83% in the experiment on Cryptococcus neoformans.
In the case of `Cc1cc(C)cc(N(Cc2cc(F)cc(F)c2)S(=O)(=O)c2cccn3c(C)nnc23)c1`, the Inhibition with Klebsiella pneumoniae is 11.7%; in the experiment on Candida albicans, 0.35%; in the experiment with Cryptococcus neoformans, -11.73%.
The like results for `COc1cccc(Cn2nc3n(CCC(=O)NC4CCCCC4)c(=O)c4ccccc4n3c2=O)c1` were, in that order, 9.79%, 5.45% and -13.5%.
The like results for `CCOc1ccc(NC(=O)Cn2nc3c4cc(-c5ccc(Cl)cc5)nn4ccn3c2=O)cc1` were, in that order, 10.46%, 5.03% and -14.66%.
`Cc1ccccc1N1CCN(c2nccn3c(=O)n(CC(=O)NCc4ccc(Cl)cc4)nc23)CC1`: the Inhibition in the experiment with Klebsiella pneumoniae is listed as 7.17%; with Candida albicans, 45.71%; with Cryptococcus neoformans, -4.38%.
In the case of `COc1ccc(-n2ccn3c(=O)n(Cc4cc(C)ccc4C)nc3c2=O)cc1Cl`, the Inhibition in the experiment on Klebsiella pneumoniae is listed as 9.01%; in the experiment on Candida albicans it was 1.96%; in the experiment on Cryptococcus neoformans, -5.13%.
Turning to `CC(=O)c1ccc(NC(=O)Cn2nc3ccc(-c4ccc(C)c(C)c4)nn3c2=O)cc1`, the values for the Inhibition in the experiment with Klebsiella pneumoniae, with Candida albicans and with Cryptococcus neoformans were 0%, 0.28% and -8.82%, respectively.
`COc1ccc(N(Cc2cccc(C)c2)S(=O)(=O)c2ccc3nnc(C)n3c2)cc1`: the Inhibition in the experiment with Klebsiella pneumoniae is 7.11%; in the experiment on Candida albicans it was 0.04%; with Cryptococcus neoformans it was -1.35%.
